Compounds with a hit are over-represented: about 3% of the library has one in this group of screens.
KCNH2 3.1 inh: KCNH2 3.1 (human) potassium channel inhibition; U2OS KCNH2 3.1, thallium flux FluxOr; stronger effect = lower value; activity change, % (tested at about 1.8 µM); hit rate 0.95% among 340,000; AID 720553;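 active = maximum activity change below -70%; inconclusive = maximum activity change from -70% to -50%; inactive = maximum activity change above -50%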;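 note: thallium influx rate constant from kinetic fluorescence after stimulation buffer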
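Virally transduced U2OS (3.1 isoform, 4 h infection in dark at RT) → overnight 37 C → FluxOr + Red40 in HBSS/HEPES, 45 min → stimulation buffer, 2 min kinetic read → rate constant vs DMSO controls.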
ClpP mod: qHTS Assay for Activators of ClpP | purified B. subtilis ClpP, FRET peptide cleavage, 20 min | Potency, µM (highest dose often 57.5 µM) | ATP-dependent Clp protease proteolytic subunit (Bacillus subtilis (strain 168)), P80244 | AID 651965, 2013 | hit rate 1.9% among 340,000; active = well fitted falling curve with a large enough effect; inconclusive = small, poorly fitted or top-dose-only effect; inactive = no such curve, though single readings can be large or run the other way; note: the source files actives as falling curves though it sought activators and does not explain the sign; nearly all actives have a fitted effect of over 65% in size
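Buffer: 100 mM Tris/HCl pH8, 100 mM KCl, 0.05% low protease BSA, 2.5% glycerol, 0.01% Tween-20. ClpP 10 microg/mL final; 20 min RT; delta FRET normalized to ADEP and DMSO controls.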
KCNH2 WT inh: blocks the wildtype human KCNH2 potassium channel; U2OS, BacMam KCNH2, thallium flux FluxOr; stronger effect = lower value; activity change, % at 1.84 µM; hit rate 0.37% among 340,000; AID 720551;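 active = maximum activity change below -70%; inconclusive = maximum activity change between -70% and -50%; inactive = maximum activity change above -50%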
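U2OS cells transduced with wild-type KCNH2 virus are loaded with FluxOr dye for 45 min, and thallium flux is measured in kinetic reads before and after stimulation buffer. Rate constants are normalized to DMSO controls.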
12-LOX inh: inhibitors of human 12S-lipoxygenase ALOX12 | hit rate 1.1% among 580,000 | purified 12hLO, xylenol orange hydroperoxide absorbance | Potency, µM (highest dose often 108 µM), usual class: inhibitors; active = well fitted inhibition curve with a large enough effect; inconclusive = small, poorly fitted or top-dose-only effect, or another doubt; inactive = no such curve, though single readings can be large or run the other way
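Purified human 12hLO at 150 nM in 25 mM Hepes, 0.01% Triton X-100, pH 7.0, preincubated 15 min at room temperature with compound. Reaction started with 40 uM arachidonic acid, 30 min at room temperature. Hydroperoxide measured by Fe-xylenol orange, 573/405 nm absorbance ratio.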
LDHA block: LDHA (human) enzyme inhibition | activity change, % (values are at about 110 or 230 µM) | AID 1347041 | hit rate 0.15% among 480,000 | P00338 | purified LDHA, NADH/diaphorase-resazurin fluorescence; stronger effect = lower value; in the data active = activity change below about -30%; inconclusive = mostly about -25% to -30%
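Remaining NADH was detected by diaphorase (0.133 mg/mL) converting 37 µM resazurin to fluorescent resorufin, read at 0 and 20 minutes. The preceding 5-minute room-temperature reaction used 2 nM LDHA, 0.2 mM sodium pyruvate and 0.06 mM NADH at pH 7.4.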
BCR signal inh: inhibitors of chronic active B-cell receptor signaling. ABC-DLBCL IkBa-CBG/CBR reporter, luminescence ratio, 4 h. Potency, µM (titrated, usually from 46.1 µM), usual class: inhibitors. hit rate 0.05% among 340,000. AID 493014; active = well fitted inhibition curve with a large enough effect in the signal ratio, with a control signal flat, not every such curve was filed as active; inconclusive = small, poorly fitted or top-dose-only effect, or effect the other way, or a change in a side signal; the % refers to the signal ratio
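Concentration-response series (up to 46 uM) were applied to TMD8 dual-reporter cells for 4 h at 37C with doxycycline. Green/red ratio, after filter-overlap correction, defined %Activity; red signal alone was normalised to basal cells and zero luminescence.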
Numbers stand for hits; 0 = inactive; ? = inconclusive; - = not tested or not shown; ! = not active in a repeat.

SMILES	KCNH2 3.1 inh	ClpP mod	KCNH2 WT inh	12-LOX inh	LDHA block	BCR signal inh
O=C1CC(NNc2ccccc2)C(=O)N1c1ccccc1 (stereo not given)	0	0	0	45µM	0	?
CCOC(=O)c1c(N)n(-c2ccc(C)c(C)c2)c2nc3ccccc3nc12	-	0	-	0	0	0
CCCN(CCC)C(=O)c1cc2sc3ccccc3c2s1	-	-	-	5µM	0	-
Oc1ccc2ccccc2c1C=Nc1ccc(F)c(F)c1F	-	-	-	?	0	-
CN1CCN(C(=O)/C(=C/c2ccc(F)cc2)NC(=O)c2ccccc2)CC1	-91	-	0	0	0	?
CCN(C(=S)Nc1ccc(OC(F)F)cc1)C1CCCCC1	0	0	0	0	0	0
N#CC(=C(/N)Sc1ccccc1N)/C(C#N)=C(\N)Sc1ccccc1N	-	-	-	31.6µM!	-	-
O=C(Nc1cccc(F)c1)C1=Cc2sc3c(c2CS1)CCCC3	-	-	-	?	0	-
Cc1ccc(C(=O)NC(c2cccnc2)c2cc(C)ccc2C)cc1 (stereo not given)	-	-	-	?	0	-
Clc1cccc(N2CCN(Cc3ccc(Br)o3)CC2)c1	0	0	0	?	0	0
COCCn1c(N)c(C(=O)OCc2ccccc2)c2nc3ccccc3nc21	0	7.9µM	0	0	0	0
Cc1ccc(C(=O)c2sc(Nc3ccc(Cl)cc3C)nc2N)cc1	-	-	-	28µM	0	-
COc1ccccc1NC(=O)N1c2ccccc2Sc2ccccc21	-	?	-	?	0	-
FC(F)(F)c1cccc(NC(=S)NC2CCCC2)c1	-106	0	0	?	0	0
CCCCCCCNC(=O)C1(CC2CC(c3cccc(Br)c3)=NO2)CCNCC1 (stereo not given)	-77	0	0	?	0	0
CS(=O)(=O)Nc1cccc(NC(=O)c2ccc(-n3ccnc3)c3ccoc23)c1	-	0	-	10µM	0	-
CN(C)CCNc1oc(COc2ccccc2)nc1C#N	-	-	-	0	0	-
COC(=O)c1ccc(CNC(=O)c2cccc(OC)c2)cc1	-	-	-	?	0	-
N#CC1=C2SCN(c3ccccc3)CN2C(=O)CC1c1c(Cl)cccc1Cl (stereo not given)	0	0	0	3.2µM	0	?
COc1ccc(/C=C/CN2CCC(n3nccc3NC(=O)C3CC3)CC2)cc1	0	0	0	25.1µM	0	0
O=C(CSc1nc2ccccc2o1)c1c[nH]c2ccccc12	-	-	-	0	0	-
CCOc1cc(C(=O)OC(C)C(N)=O)ccc1OCC(C)C (stereo not given)	-	-	-	0	0	-
COC(=O)c1c(NC(=O)/C=C/c2ccc3c(c2)OCO3)sc(C)c1C	0	0	-72	0	0	?
Cc1ccc(CSc2nc3cccnc3n2Cc2ccc(C(=O)NCc3cccs3)cc2)cc1	-	0	-	0	0	-
O=C(Cn1c(-c2cccs2)cc2cc(F)ccc21)N1CCCCC1	-	?	-	0	0	-
SMILES	KCNH2 3.1 inh	ClpP mod	KCNH2 WT inh	12-LOX inh	LDHA block	BCR signal inh
NNC(=O)c1sc2nc(N3CCOCC3)c3c(c2c1N)CCCC3	0	0	0	0	0	0
Cc1ccc(/C=c2\sc3nc(-c4cccnc4)nn3c2=O)cc1	0	14.1µM	0	0	0	0
CC(C)Cn1c(-c2ccc(O)cc2)nc2c1c(=O)[nH]c(=O)n2Cc1ccccc1	-	-	-	?	0	-
COc1ccccc1OCCn1cc(/C=N/NC(N)=S)c2ccccc21	0	0	0	?	0	?
CCOC(=O)c1c(NC(=O)c2ccoc2C)sc2c1CCCCC2	-	-	-	0	0	-
CN(Cc1ccc2c(c1)OCO2)C(=O)c1nn(-c2ccccc2)c(=O)c2ccccc12	-	-	-	?	-35	-
CC1=NN(c2nc(C)cc(C)n2)C(=O)C1Cc1ccc(Cl)cc1 (stereo not given)	-	-	-	0	-36	-
CCN(CC(=O)Nc1c(F)cccc1F)C(=O)c1ccc2ccccc2n1	0	-	0	0	0	0
O=C1Cc2cc(S(=O)(=O)N3CCN(C(=O)Nc4ccccc4)CC3)ccc2N1	-	-	-	0	0	-
Cc1ccc(C)c(NC(=O)C(C)SCCO)c1 (stereo not given)	-	-	-	?	0	-
CC(C)(C)c1ccc(-c2nc(C#N)c(NCCN3CCOCC3)o2)cc1	-	-	-	?	0	-
O=C(Nc1ccccc1)c1cc2cc(Br)ccc2oc1=O	-	-	-	0	0	-
O=C(O)Cc1nc(-c2cccnc2)sc1-c1ccc(Br)cc1	0	-	0	28.2µM	0	0
C[C@@H]1CCCCO[C@H](CN(C)S(=O)(=O)c2cccs2)[C@H](C)CN([C@@H](C)CO)C(=O)c2cc(NC(=O)NC3CCCCC3)ccc2O1	-99	0	0	?	0	-
CCC(CO)Oc1cc(NC(=O)c2ccccc2F)c2ncn(C(C)C)c2c1 (stereo not given)	0	0	0	28µM	0	0
COc1ccccc1NC(=O)N(CCCN1CCOCC1)Cc1cc2cc3c(cc2[nH]c1=O)OCO3	0	20µM	0	0	0	0
Cc1ccc(O)c(-c2cc(C(F)(F)C(F)F)nc(-c3ccccc3)n2)c1	0	25µM	0	0	0	?
CC1CCCN(C2(O)C(=O)Nc3ccc(Cl)cc32)C1 (stereo not given)	0	0	0	0	0	?
Cc1ccc(CNC(=O)c2cc(-c3ccc(C)o3)nc3ccccc23)cc1	-	-	-	3.16µM	0	-
CCc1nc(SCc2coc(-c3cccc(F)c3)n2)n[nH]1	-	-	-	?	0	-
Cc1ccc(NC(=O)CCN2CCN(Cc3ccccc3)CC2)cc1Br	-	-	-	50µM	0	-
CC1CCC2(CC1)NC(=O)N(CC(=O)c1ccc[nH]1)C2=O (stereo not given)	0	28µM	0	0	0	?
NC(=O)COc1ccc(NC(=O)OCc2ccccc2)cc1	0	31.6µM	0	0	0	?
COc1ccc(/C=C(\C#N)C(=O)Nc2ccccc2C(=O)O)cc1OC(=O)c1ccccc1Cl	-	-	-	40µM	0	-
Cc1ccc(Cl)cc1N1CCN(C(=O)Cn2c(-c3cccs3)cc3cc(F)ccc32)CC1	-	8.9µM	-	0	0	-
COC(=O)C1=C(C)Nc2[nH]c(=S)[nH]c(=O)c2C1c1ccc(OC)cc1 (stereo not given)	0	0	0	25µM	0	0
N#Cc1c(-c2ccc(F)cc2)cc(-c2ccccc2)nc1SCC(=O)NCC(=O)O	0	0	0	?	-79.6	0
Cc1ccc(N(C)S(=O)(=O)c2c(-c3ccccc3)csc2C(=O)NCc2ccco2)cc1	-	-	-	0	0	-
CCOc1ccccc1Oc1coc2cc(OC(=O)c3ccc4c(c3)OCO4)ccc2c1=O	-	-	-	?	-31	-
